Targets with a hit are over-represented here; the source holds about 7,900 in all. About 0.6% of all pairs of compound and target were hits. Unmarked numbers belong to inactive results.

Sequence of UniProt Q14149 (Q14149 whole entry, looked up): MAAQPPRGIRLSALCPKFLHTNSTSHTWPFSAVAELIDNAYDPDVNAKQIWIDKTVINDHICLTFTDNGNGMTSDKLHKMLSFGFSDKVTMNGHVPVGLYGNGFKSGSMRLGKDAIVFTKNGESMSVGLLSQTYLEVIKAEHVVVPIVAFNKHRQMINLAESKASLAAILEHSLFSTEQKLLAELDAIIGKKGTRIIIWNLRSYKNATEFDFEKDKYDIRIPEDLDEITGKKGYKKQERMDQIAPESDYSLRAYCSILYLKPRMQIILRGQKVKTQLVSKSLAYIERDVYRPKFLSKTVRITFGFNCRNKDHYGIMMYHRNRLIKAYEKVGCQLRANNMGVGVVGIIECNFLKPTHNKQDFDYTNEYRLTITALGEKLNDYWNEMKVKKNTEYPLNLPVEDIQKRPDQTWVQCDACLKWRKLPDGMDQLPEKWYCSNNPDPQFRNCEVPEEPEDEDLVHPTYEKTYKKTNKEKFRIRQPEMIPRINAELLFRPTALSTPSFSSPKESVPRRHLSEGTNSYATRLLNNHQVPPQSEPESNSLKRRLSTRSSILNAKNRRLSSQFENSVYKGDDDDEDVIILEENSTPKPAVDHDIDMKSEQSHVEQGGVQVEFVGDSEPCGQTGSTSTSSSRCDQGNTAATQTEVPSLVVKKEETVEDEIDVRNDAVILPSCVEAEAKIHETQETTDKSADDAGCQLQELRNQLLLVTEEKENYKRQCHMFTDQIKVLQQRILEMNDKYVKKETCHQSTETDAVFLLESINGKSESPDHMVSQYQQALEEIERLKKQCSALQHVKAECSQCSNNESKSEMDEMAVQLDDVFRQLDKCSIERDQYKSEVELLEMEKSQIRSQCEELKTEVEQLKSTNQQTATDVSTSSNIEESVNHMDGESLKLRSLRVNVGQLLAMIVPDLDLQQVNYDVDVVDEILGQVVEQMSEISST
Sequence of UniProt P03905 (P03905 whole entry, looked up): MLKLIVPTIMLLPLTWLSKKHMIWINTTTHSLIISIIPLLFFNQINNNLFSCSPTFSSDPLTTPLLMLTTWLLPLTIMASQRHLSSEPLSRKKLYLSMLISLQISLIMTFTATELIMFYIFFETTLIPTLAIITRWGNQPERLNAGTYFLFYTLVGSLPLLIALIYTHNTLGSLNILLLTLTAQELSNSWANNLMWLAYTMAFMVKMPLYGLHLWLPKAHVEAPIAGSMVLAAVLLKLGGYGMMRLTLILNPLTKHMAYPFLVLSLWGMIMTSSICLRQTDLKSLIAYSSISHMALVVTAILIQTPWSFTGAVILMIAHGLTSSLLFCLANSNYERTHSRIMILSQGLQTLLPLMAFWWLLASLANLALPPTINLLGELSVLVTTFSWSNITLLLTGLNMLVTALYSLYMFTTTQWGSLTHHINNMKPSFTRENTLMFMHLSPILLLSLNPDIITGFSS
Sequence of UniProt Q9BWT6 (Q9BWT6 whole entry, looked up): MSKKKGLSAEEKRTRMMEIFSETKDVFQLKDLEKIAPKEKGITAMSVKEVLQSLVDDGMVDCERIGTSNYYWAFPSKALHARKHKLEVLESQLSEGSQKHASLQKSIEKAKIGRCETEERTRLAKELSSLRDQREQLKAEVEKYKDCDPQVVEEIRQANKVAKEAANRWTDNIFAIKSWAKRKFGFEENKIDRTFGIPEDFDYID
Sequence of UniProt O43809 (O43809 whole entry, looked up): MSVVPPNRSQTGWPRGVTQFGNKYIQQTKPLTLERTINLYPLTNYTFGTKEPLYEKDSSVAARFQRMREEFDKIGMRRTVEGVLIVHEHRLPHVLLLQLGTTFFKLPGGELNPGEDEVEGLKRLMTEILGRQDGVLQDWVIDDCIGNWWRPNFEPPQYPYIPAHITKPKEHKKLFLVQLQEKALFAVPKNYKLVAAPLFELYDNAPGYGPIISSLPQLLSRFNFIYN
Sequence of UniProt Q16656 (Q16656 whole entry, looked up): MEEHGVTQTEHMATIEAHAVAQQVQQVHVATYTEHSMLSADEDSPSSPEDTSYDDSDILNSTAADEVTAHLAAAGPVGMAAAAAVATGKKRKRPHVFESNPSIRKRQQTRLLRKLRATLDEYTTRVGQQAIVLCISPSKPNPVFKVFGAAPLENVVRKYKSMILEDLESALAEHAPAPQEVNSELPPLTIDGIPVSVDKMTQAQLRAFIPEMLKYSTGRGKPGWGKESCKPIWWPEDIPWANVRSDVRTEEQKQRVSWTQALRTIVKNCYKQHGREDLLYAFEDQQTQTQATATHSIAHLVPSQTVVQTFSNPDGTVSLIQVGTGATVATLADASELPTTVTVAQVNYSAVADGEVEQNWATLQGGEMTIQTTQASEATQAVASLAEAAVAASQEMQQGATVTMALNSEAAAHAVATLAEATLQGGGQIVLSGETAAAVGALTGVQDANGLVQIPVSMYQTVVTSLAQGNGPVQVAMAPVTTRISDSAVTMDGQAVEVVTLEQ
Sequence of UniProt Q96IV0 (Q96IV0 whole entry, looked up): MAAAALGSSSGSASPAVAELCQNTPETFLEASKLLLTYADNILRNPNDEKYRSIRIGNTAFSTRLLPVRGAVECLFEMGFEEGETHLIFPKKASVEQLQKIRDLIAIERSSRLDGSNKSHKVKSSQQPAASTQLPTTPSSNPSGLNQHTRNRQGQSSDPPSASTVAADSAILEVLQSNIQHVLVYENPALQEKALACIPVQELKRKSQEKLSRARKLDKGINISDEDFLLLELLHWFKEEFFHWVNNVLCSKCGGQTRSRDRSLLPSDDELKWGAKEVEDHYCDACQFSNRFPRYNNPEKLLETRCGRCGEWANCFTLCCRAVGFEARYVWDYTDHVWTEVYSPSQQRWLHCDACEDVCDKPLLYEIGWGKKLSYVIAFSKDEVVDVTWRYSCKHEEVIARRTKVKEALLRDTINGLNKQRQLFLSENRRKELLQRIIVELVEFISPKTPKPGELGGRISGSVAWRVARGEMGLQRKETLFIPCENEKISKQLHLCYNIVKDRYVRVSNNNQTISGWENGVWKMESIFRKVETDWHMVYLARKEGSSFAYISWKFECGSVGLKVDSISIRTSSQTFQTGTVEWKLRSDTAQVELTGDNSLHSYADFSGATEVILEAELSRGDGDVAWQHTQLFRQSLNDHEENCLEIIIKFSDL
Sequence of UniProt O14950 (O14950 whole entry, looked up): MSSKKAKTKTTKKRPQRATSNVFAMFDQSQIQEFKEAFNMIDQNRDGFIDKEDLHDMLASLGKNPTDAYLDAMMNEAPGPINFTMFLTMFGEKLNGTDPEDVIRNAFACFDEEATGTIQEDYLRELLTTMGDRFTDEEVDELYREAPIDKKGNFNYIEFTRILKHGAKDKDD
Sequence of UniProt P49914 (P49914 whole entry, looked up): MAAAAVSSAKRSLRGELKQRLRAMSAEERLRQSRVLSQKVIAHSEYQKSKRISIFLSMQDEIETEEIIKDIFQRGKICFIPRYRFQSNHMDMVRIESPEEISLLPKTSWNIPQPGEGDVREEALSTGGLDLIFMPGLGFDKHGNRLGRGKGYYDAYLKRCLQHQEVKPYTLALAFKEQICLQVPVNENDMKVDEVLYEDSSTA
Sequence of UniProt P20585 (P20585 whole entry, looked up): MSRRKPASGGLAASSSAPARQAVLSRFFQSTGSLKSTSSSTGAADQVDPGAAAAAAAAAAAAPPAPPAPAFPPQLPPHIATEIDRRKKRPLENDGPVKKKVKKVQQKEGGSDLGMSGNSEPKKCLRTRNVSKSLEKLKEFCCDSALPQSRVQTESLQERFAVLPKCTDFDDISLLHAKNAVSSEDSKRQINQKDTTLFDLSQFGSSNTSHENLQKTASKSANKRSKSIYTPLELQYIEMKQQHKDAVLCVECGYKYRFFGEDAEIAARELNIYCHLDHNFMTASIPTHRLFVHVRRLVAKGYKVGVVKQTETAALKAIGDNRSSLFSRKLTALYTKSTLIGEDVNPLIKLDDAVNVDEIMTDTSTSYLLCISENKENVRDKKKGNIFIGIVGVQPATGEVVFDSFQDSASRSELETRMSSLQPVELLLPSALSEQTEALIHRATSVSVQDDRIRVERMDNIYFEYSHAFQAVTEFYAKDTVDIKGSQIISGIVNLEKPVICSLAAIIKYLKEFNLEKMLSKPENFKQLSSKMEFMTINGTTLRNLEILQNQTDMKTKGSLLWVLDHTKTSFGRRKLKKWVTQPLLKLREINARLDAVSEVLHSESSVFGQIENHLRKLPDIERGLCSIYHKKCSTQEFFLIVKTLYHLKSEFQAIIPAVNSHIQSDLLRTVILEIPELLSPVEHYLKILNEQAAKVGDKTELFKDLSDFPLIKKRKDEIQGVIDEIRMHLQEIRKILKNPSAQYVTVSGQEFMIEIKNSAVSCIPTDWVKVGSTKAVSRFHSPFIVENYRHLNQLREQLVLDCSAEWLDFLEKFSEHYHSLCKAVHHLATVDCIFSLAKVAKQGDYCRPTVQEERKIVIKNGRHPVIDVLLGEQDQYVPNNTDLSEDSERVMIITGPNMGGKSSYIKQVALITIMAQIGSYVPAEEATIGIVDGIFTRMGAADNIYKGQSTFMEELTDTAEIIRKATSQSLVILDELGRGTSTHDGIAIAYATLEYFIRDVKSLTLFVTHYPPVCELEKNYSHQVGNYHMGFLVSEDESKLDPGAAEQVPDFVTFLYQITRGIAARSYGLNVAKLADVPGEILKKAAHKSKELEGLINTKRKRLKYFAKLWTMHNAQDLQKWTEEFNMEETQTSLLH
Sequence of UniProt Q9H1E3 (Q9H1E3 whole entry, looked up): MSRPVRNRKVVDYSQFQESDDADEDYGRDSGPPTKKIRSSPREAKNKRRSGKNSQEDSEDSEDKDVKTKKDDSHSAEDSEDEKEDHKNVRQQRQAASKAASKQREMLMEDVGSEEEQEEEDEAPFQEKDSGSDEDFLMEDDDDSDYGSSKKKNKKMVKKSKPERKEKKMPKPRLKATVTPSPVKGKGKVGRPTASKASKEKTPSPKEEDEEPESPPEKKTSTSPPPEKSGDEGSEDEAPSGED
Sequence of UniProt Q9H081 (Q9H081 whole entry, looked up): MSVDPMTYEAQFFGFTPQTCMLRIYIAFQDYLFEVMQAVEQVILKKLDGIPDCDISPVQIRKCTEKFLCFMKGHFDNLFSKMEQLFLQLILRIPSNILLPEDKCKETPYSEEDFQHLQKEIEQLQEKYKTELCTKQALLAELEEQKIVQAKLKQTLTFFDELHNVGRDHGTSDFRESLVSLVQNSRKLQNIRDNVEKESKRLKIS

Compound in the assay: Nc1ccccc1NC(=O)c1ccc(CNC(=O)OCc2cccnc2)cc1 [entinostat]
As to the kind of experiment: log2 fold change, soluble protein after heating vs DMSO (PISA); higher = thermal stabilisation; K562 cells, 10 uM, 30 min; active = over 0.2 and 3.5 SD of the protein, either way, in both replicates (recomputed). In a few lines: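 K562 cells at 2×10^6 cells/mL were given 10 μM compound for 30 min. Aliquots then went through 3 min of heating across 48°C-58°C, were pooled, and were extracted in PBS with 0.5% NP-40 at 4°C, and the supernatant after 21,000xg for 90 min was quantified by TMTpro 16plex LC-MS/MS with channel sums equalised. Thermal stability relative to control samples, from duplicates, is given as log2 fold change.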
For the target MORC3 (UniProt Q14149), the log2 fold change is -0.021. In the case of MRPS31 (UniProt Q92665) it was -0.011; in that of MRPS9 (UniProt P82933), 0.008; in that of NDUFA9 (UniProt Q16795), 0.039.

As to OSTM1 (UniProt Q86WC4), the log2 fold change is 0.006. In the case of MRPS24 (UniProt Q96EL2) it was 0.001. The result for NDUFS4 (UniProt O43181) reads -0.095. On to OXSR1 (UniProt O95747), for which the log2 fold change was 0.031. In the case of MIS12 (UniProt Q9H081) it was 0.027.

For the target NGLY1 (UniProt Q96IV0), the log2 fold change was 0.025. In the case of MND1 (UniProt Q9BWT6) it was 0.041. In the case of NOL7 (UniProt Q9UMY1) it was -0.079; in that of NDFIP1 (UniProt Q9BT67), -0.291. As to MTHFS (UniProt P49914), the log2 fold change was 0.007. For MRPL50 (UniProt Q8N5N7), the log2 fold change is 0.059. In the case of NEDD4L (UniProt Q96PU5) it was 0.075; in that of NUCKS1 (UniProt Q9H1E3), -0.01. The result for MOV10 (UniProt Q9HCE1) reads 0.016; that for NUDT21 (UniProt O43809), 0.037.

OGFR (UniProt Q9NZT2): the log2 fold change was -0.02. In the case of MSH6 (UniProt P52701) it was 0.229.

NECTIN2 (UniProt Q92692): the log2 fold change is -0.029.

Consider MKNK1 (UniProt Q9BUB5), for which the log2 fold change was -0.026. The result for PAK1 isoform 2 (UniProt Q13153) reads 0.021; that for MSH3 (UniProt P20585), -0.032. In the case of PACS1 (UniProt Q6VY07) it was 0.004; in that of NA, A0A0B4J2A0, 0.029. In the case of MSTO1 (UniProt Q9BUK6) it was -0.005. NDUFAF6 (UniProt Q330K2): the log2 fold change was 0.026. The result for NRF1 isoform 4 (UniProt Q16656) reads 0.056. With NNMT (UniProt P40261), the log2 fold change was -0.056. Turning to NDUFS8 (UniProt O00217), the log2 fold change was 0.065. The result for NCKAP1 isoform 2 (UniProt Q9Y2A7) reads 0.024.

Consider MYH10 isoform 3 (UniProt P35580), for which the log2 fold change is 0.019.

As for MYL12B (UniProt O14950), the log2 fold change is 0.029. Turning to OSBPL8 (UniProt Q9BZF1), the log2 fold change was 0.012. In the case of NAP1L1 (UniProt P55209) it was 0.02; in that of NOP53 (UniProt Q9NZM5), -0.141; in that of MT-ND4 (UniProt P03905), 0.099.

The values above are taken from the supplement of paper PMC10849652.
